Bioassay records deposited in PubChem BioAssay by National Center for Advancing Translational Sciences (NCATS).
Most compounds without a hit are left out; they make up all but 1% or so of the library.
gsp antag: antagonists of gsp mutant (McCune-Albright syndrome). gsp-mutant cells, cAMP HTRF, 30 min. 0.4% of 340,000 active. Potency, µM (series often up to 76.9 µM), without a hit: at the highest dose activity change, negative = inhibition, actives largely listed as inhibitors; calls by dose curve; cell line not stated here;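 note: intracellular cAMP measured with PDE inhibitor Ro 20-1724 present during compound exposure; potency is the fitted concentration of half-maximal effect; % is set by controls: 0 for no effect and ±100 for the full control effect; nearly all actives have a fitted effect of over 65% in size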
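Cells, 2000/well, grown 16–24 h in DMEM 10% FBS with 0.5 mg/ml G418, then compounds plus […] (300 uM addition stock), 30 min at 37C. cAMP read by HTRF (cAMP-d2 and anti-cAMP antibody-K in lysis buffer) after 30 min RT.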
RXFP1 antag: antagonists of human relaxin receptor RXFP1; AID 1259400; 0.59% of 350,000 active; HEK293-RXFP1, relaxin-stimulated cAMP HTRF, 30 min; stronger effect = lower value; activity change, negative = inhibition, % at 57.5 µM;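 active = activity change of -60% or lower, but not beyond a set lower limit; inconclusive = change between -60% and -40%, or beyond the set limit; inactive = change above -40%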; note: % is set by controls: 0 for no effect and ±100 for the full control effect
TSHR antagonist: blocks TSH signaling through the human TSH receptor. TSHR-expressing cells, TSH-stimulated cAMP HTRF, 2 h; stronger effect = lower value. activity change, negative = inhibition, % at 11.5 µM. 0.2% of 330,000 active;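 active = activity change below a set negative limit, meaning inhibition stronger than a set level, cut at about -70% in these data; inconclusive = activity change between two set negative limits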; note: % is set by controls: 0 for no effect and ±100 for the full control effect
Target sequence (P16473 whole entry, looked up): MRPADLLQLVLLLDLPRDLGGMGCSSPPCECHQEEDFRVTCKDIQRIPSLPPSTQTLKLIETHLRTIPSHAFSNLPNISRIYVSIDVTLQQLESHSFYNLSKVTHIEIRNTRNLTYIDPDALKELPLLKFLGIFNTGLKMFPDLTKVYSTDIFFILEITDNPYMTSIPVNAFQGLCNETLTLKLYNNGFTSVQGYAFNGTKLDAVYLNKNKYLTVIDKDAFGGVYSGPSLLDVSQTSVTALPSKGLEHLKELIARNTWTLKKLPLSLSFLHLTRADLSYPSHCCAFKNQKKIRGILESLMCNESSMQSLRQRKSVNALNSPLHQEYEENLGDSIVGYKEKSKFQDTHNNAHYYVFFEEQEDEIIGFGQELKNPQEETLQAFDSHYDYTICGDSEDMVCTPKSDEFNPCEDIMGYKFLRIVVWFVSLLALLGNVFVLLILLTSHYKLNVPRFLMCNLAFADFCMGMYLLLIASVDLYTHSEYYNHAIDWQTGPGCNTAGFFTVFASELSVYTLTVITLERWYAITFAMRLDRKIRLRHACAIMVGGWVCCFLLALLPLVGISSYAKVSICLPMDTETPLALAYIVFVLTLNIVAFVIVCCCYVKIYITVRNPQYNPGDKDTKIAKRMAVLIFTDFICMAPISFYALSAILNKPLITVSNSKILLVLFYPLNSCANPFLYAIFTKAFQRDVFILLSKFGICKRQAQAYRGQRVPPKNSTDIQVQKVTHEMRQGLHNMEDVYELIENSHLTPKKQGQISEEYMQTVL
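Competitive HTRF cAMP read-out (cryptate anti-cAMP antibody, cAMP-d2; 30 min, room temperature) in freshly harvested TSHR cells. Compounds added before TSH at EC80 (4nM final), followed by 2 hours' incubation at 37 deg C.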
RXFP1 agonist: RXFP1 (human) receptor agonism; 0.3% of 370,000 active; Q9HBX9; Potency, µM (doses to about 57.5 µM), for inactives: at the top dose activation, usual class: activators; HEK293T-RXFP1 cAMP TR-FRET, 30 min; response scale: percent of porcine relaxin response, buffer zero; active = well fitted activation curve with a large enough effect; inconclusive = small, poorly fitted or top-dose-only effect; note: potency is the fitted concentration of half-maximal effect; % is set by controls: 0 for no effect and ±100 for the full control effect; nearly all actives have a fitted effect of over 60% in size
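HEK293T cells stably expressing RXFP1 were pretreated with the PDE4 inhibitor Ro 20174, exposed to compounds for 30 min at 37C, lysed, and cAMP was read by TR-FRET. Data normalized to buffer (basal) and 29 nM porcine relaxin (100%).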
gsp agonist: agonists of gsp mutant (McCune-Albright syndrome). gsp mutant cells, cAMP HTRF, 30 min. Potency, µM (top dose mostly 76.9 µM), for the others: at the highest dose activation (cAMP increase), usual class: activators. 0.13% of 340,000 active. AID 624287; active = well fitted activation curve with a large enough effect; inconclusive = small, poorly fitted or top-dose-only effect, or another doubt; inactive = no such curve, though single readings can be large or run the other way; cell line not stated here;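 note: phosphodiesterase inhibitor Ro 20-1724 added with compounds to block cAMP breakdown; potency is the fitted concentration of half-maximal effect; nearly all actives have a fitted effect of over 60% in size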
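Cells in DMEM/10% FBS with G418 were pretreated with compounds in DMSO plus […] (300 uM stock) for 30 min at 37C. cAMP was measured by HTRF (cAMP-d2 plus anti-cAMP antibody-K) after 30 min at room temperature.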
Numbers without * were called inactive; ? = inconclusive; . = not tested or not shown; ! = a repeat was not active; [ ] = remark or other dose.

SMILES	gsp antag	RXFP1 antag	TSHR antagonist	RXFP1 agonist	gsp agonist
Cc1cc(Nc2cccc(C(F)(F)F)c2)n2nc(C)nc2n1	6.4%	-2.8	-6.1	0.6%	2.1%
CC1C/C(=C/c2ccccn2)C(=O)/C(=C/c2ccccn2)C1 (stereo not given)	-18.0%	-74.5*	-1.1	-0.1%	-0.1%[15.4 µM]
CCOc1ccc(CC(=O)Nc2ccc3nc(N4CCCCC4)cc(C)c3c2)cc1OCC	.	-9.3	.	0.4%	.
Cc1nnc(NC(=O)c2c(-c3ccccc3)noc2C)s1	-10.1%	-12.1	0.9	0.0%	-28.5%
N[C@@H](COP(=O)(O)O)C(=O)O	.	11.6	-14.0	.	.
Cc1cc(OC(C)C(=O)N2CCC(c3nc4ccccc4o3)CC2)ccc1Cl (stereo not given)	.	-61.6*	.	-0.9%	.
Clc1ccc(C2=NNC(=NCc3ccccc3)SC2)cc1	7.08µM*	-16.4	31.3	-0.5%	12.3%[15.4 µM]
CCN(C(=O)C1CCN(S(=O)(=O)c2cc(Br)cc3c2N(C(C)=O)CC3)CC1)c1cccc(C)c1	.	-2.9	.	0.5%	.
COc1ccc(CCN2C(=O)N(c3cccc(C)c3)C(=O)C2CC(=O)Nc2ccccc2)cc1OC (stereo not given)	.	.	.	2.4%	.
CCN[C@@H]1C[C@H](N)[C@@H](OC2OC(CN)=CCC2N)[C@H](O)[C@H]1O[C@H]1OC[C@](C)(O)[C@H](NC)[C@H]1O (stereo not given in full)	.	14.8	.	.	.
Cc1nn(CCCC(=O)NCc2ccccc2)c(=O)c2nccn12	9.1%	20.1	8.4	28.2µM*	?
Cn1nc(C(F)(F)F)c2cc(C(=O)Nc3ccc(F)cc3)sc21	-15.5%	-7.2	-0.4	0.4%	2.2%[15.4 µM]
COc1ccc(CN(C(=O)Nc2cc(C)ccc2C)C2CCN(C(C)=O)CC2)cc1	.	-14.5	.	-3.7%	.
O=C(CN1C(=O)c2cccc3cccc(c23)C1=O)NCCCO	2.4%	7.5	-4.7	6.7%	14.1µM*
COCCCNCCOCCOc1ccc(Cl)cc1C(C)(C)C	28.8%	-64.1*	32.1	0.6%	-11.2%
CCOC(=O)c1c(-c2ccccc2)oc2ccc(OCC(O)CNCCN(C)C)cc12 (stereo not given)	13.4%	-100.3*	19.2	-0.1%	8.2%[15.4 µM]
CO[C@@H]1[C@@H](OC)[C@H](C)[C@@](O)(CC(=O)O)O[C@H]1[C@H](C)[C@H]1O[C@@]2(CC[C@@](C)([C@H]3CC[C@@](C)([C@@H]4O[C@@H]([C@H]5O[C@](C)(O)[C@H](C)C[C@@H]5C)C[C@@H]4OC4C[C@H](OC)[C@@H](OC)[C@H](C)O4)O3)O2)C[C@H](O)[C@H]1C (stereo not given in full)	.	-66.3*	.	.	.
Cc1cc(C)n(-c2ccc(C(=O)Nc3ccc(C)c(S(=O)(=O)N4CCOCC4)c3)cc2)n1	35.5µM*	-23.0	-25.3	-2.2%	-0.6%[15.4 µM]
COc1ccc(NC(=O)C/C(C)=N/NC(=O)c2ccco2)c([N+](=O)[O-])c1	3.4%	-66.2*	-6.0	3.0%	?
COc1ccc(C(=O)COC(=O)c2n[nH]c3ccccc23)c(OC)c1	-7.9%	-18.3	-1.6	-0.9%	-4.0%[15.4 µM]
CC(C)(C)OC(=O)CNC(=O)c1[nH]cnc1C(=O)NCCCCCN	13.6%	.	2.3	0.8%	-190.3%
O=C(Nc1ccc([N+](=O)[O-])cc1)Nc1ccc(OC(F)F)c(Cl)c1	39.8µM*	?	-44.9	1.3%	-26.5%
CC(C)C[C@@H]1[C@H](c2ccccc2)OC(=O)N1CCCN1CCCCCC1	.	-12.8	.	.	.
COC(=O)CN1CCN(C(c2ccccc2)c2ccccc2)CC1	-5.5%	-8.9	4.4	-0.7%	-27.2%
O=C(CN1C(=O)c2cccc3cccc(c23)C1=O)NCCN1CCOCC1	13.2%	2.8	5.6	14.1µM*	?
SMILES	gsp antag	RXFP1 antag	TSHR antagonist	RXFP1 agonist	gsp agonist
COc1cc(/C=C(\CCC(=O)O)c2nc3ccccc3s2)ccc1OCC(=O)Nc1c(Cl)cccc1Cl	28.2µM*	-3.3	.	.	-47.7%
COc1cc(/C=C2\SC(=S)N(Nc3ncc(C(F)(F)F)cc3Cl)C2=O)ccc1O	-12.0%	-74.3*	-18.0	-0.5%	-0.2%[15.4 µM]
CCCCNc1ncnc2c1nnn2C	.	4.6	.	16.6%	.
CC(=O)Nc1c(Cl)cc(Cl)c2c1Cc1cc(Cl)ccc1-2	3.5%	-101.0*	.	.	-39.1%
CCOC(=O)c1sc(=NC(=O)c2cccs2)n(C)c1C	-1.0%	-12.9	5.0	28.2µM*	-10.3%[15.4 µM]
CCc1ccc(CN2CCc3nc(Nc4ccccc4)ncc3C2)cc1	.	-65.2*	.	1.9%	.
CCOC(=O)c1nnn(-c2nonc2N)c1CN1CCCC1	50.1µM*	8.3	12.6	-2.1%	-57.6%
Cc1cn(C)c(CC(=O)N2CCN(c3ccccc3F)CC2)c1C(=O)O	.	4.2	.	1.4%	.
Cc1cccc(C(=O)Nc2nnc(S(=O)(=O)N(C)Cc3ccco3)s2)c1	-8.7%	2.9	-18.6	14.1µM*!	38.1%
COc1ccc(CNC(=O)c2cc3c(=O)n4cccc(C)c4nc3n(CC3CCCO3)c2=N)cc1 (stereo not given)	5.3%	10.5	1.0	?	2.24µM*
O=C(Nc1ccc(O)cc1C(=O)O)c1ccc2c(c1)C(=O)N(Cc1ccco1)C2=O	31.6µM*	1.0	-5.4	0.7%	-13.4%
COc1ccc(OC)c(NC(=O)COC(=O)c2n[nH]c3ccccc23)c1	44.7µM*	-7.4	-24.7	0.7%	-32.9%
CCS(=O)(=O)N1CCc2cc(C(=O)NCc3ccc(Cl)cc3)ccc21	.	.	.	-0.5%	.
CCOC(=O)c1ccc(NC(=S)NNC(=O)c2cc(-c3cccnc3)nc3ccccc23)cc1	-32.5%	-15.6	-25.5	-2.8%	9.8%
COc1ccc(CC(=O)Nc2ccc(S(=O)(=O)Nc3onc(C)c3C)cc2)cc1OC	2.1%	-113.1*	3.1	-0.3%	-6.6%
Cn1c(CNC(=O)CSc2nc(-c3ccccc3F)nc3cc(=O)[nH]n23)nc2ccccc21	.	-3.4	.	0.2%	.
CC1=C(C(=O)Nc2cc(C(=O)N3CCN(c4ccc(Cl)cc4)CC3)ccc2C)SCCO1	.	10.2	.	.	-37.8%
COc1ccc(Cl)cc1NC(=O)Cn1c(=O)n(Cc2cccs2)c(=O)c2cccnc21	.	.	.	-0.4%	.
Cc1ccc(-c2cc(C(=O)NCc3cnn(C)c3)c3cc(Br)ccc3n2)cc1	?	-2.4	-0.5	22.4µM*!	7.5%[15.4 µM]
CC(C)Cc1ccc(C(C)CC2=CCC(CN(C)C)C2=O)cc1 (stereo not given)	-7.1%	-83.5*	.	.	9.5%
COc1ccc(Cl)cc1NC(=O)CSc1nnc(C)n2c1cc1occc12	.	5.8	.	?	.
CCC(CC)C(=O)Nc1cccc(-c2nc3cccnc3s2)c1C	.	-5.0	.	0.7%	.
COc1ccc(CCNC(=O)c2ccc(-c3ccc([N+](=O)[O-])cc3)o2)cc1OC	31.6µM*	3.6	-8.7	2.6%	0.0%
CC(C)(C)c1ccc(C(=O)Nc2ccc(F)cc2)s1	1.6%	?	-44.1	31.6µM*	16.9%
O=C(Nc1ccc(N2CCN(c3ncccc3C(F)(F)F)CC2)nc1)c1cccs1	50.1µM*	-69.0*	-37.8	2.6%	3.1%[15.4 µM]
